Screens: PubChem BioAssay, National Center for Advancing Translational Sciences (NCATS)
In the library only some 1.7% were active in any assay of this set; here they are far more common.
GLP-1R agonist: GLP-1 receptor (human) agonism; P43220; HEK293 GLP-1R CRE-luciferase, luminescence, 4-6 h; cells express a hypersensitive GLP-1R form; Potency, µM (doses to about 45.6 µM), for the others: top-dose activation, most hits filed as activators; hit rate 0.007% among 380,000; AID 624172; note: % of control where 0% means no effect
Target sequence (P43220 whole entry, looked up): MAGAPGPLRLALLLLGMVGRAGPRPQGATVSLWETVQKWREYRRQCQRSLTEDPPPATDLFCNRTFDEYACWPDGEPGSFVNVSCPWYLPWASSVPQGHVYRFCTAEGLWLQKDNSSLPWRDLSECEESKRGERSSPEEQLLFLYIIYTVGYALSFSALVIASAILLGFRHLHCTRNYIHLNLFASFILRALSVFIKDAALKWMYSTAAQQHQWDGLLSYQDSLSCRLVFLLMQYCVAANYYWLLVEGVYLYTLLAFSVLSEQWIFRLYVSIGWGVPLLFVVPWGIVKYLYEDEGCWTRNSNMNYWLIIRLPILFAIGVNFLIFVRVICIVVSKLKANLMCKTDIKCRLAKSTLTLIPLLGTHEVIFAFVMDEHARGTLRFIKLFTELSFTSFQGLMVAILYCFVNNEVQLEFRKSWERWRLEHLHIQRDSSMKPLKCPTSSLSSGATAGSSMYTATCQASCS
HEK293 tox: cytotoxicity counter-screen for GLP-1 receptor inverse agonists | HEK293 cAMP-luciferase reporter cells, luminescence, 24 h | Potency, µM (doses to about 38.3 µM), inactives show at the top dose activity change, negative = inhibition, most hits filed as inhibitors | hit rate 0.13% among 410,000 | AID 624418;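 note: loss of luciferase light is scored as toxicity; % is set by controls: 0 for no effect and ±100 for the full control effect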
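A 23 nL compound transfer followed 12 hours of cell culture at 37 deg C; exposure then lasted 24 hr. Luciferase assay detection reagent was dispensed and plates read for luminescence after a 12 min room-temperature wait.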
GLP-1R inv ag: inverse agonists of human GLP-1 receptor. P43220. HEK293 GLP-1R CRE-luciferase, luminescence, 24 h; GLP-1R form is constitutively active. Potency, µM (series often up to 38.3 µM), for the others: at the highest dose activity change, negative = inhibition, usual class: inhibitors. hit rate 1.6% among 410,000; note: % is set by controls: 0 for no effect and ±100 for the full control effect; nearly all actives have a fitted effect of over 55% in size
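Assay principle: reduced luminescence from a cAMP-responsive reporter in HEK293 cells co-expressing a constitutively active GLP-1R. Conditions: 24 hr compound incubation, 37 deg C, 5% CO2.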
The depositor's hits bear a star; ? = inconclusive; · = no result given; [ ] = remark or other dose. Calls come from the whole dose curve; as a rule, active = well fitted curve in the direction sought with a large enough effect; inconclusive = small, poorly fitted or top-dose-only effect, or another doubt; inactive = no such curve, though single readings can be large; an effect the other way counts as inactive or inconclusive. Potency is the fitted concentration of half-maximal effect.

SMILES | GLP-1R agonist | HEK293 tox | GLP-1R inv ag
CCN1CCCC1CNC(=O)c1ccc(Sc2ccc(F)cc2)c([N+](=O)[O-])c1 (stereo not drawn) | 10% | 3% | ?
CC(NCC(=O)Nc1ccccc1C(=O)NC1CC1)c1cccc(C(F)(F)F)c1 (stereo not drawn) | 11% | 0% | 13µM*
COc1ccc(C(=O)NCC(c2ccco2)N2CCc3ccccc3C2)c(OC)c1 (stereo not drawn) | 3% | -5% | ?
O=C(c1cccc(NS(=O)(=O)c2ccccc2)c1)N1CCCC1 | -2% | 10% | 5%
Cc1cc(C(=O)COC(=O)C2=COCCO2)c(C)n1-c1cccc(F)c1 | 4% | 2% | 10µM*
CS(=O)(=O)N(CC(=O)N1CCc2ccccc2C1)c1ccccc1F | -1% | -1% | -2%
COC(=O)[C@]12CCCCC=C1N(Cc1cccc3ccccc13)C(=O)[C@H](CC(=O)N1CCN(C(=O)C3CC3)CC1)C2 | -3% | -9% | -27%
COCc1cccc(C2=CC(=O)C[C@H](c3ccc(OC)cc3)C2)c1 | 19% | -15% | 2%
CCOC(=O)c1nc(C)nc(Sc2n[nH]c(-c3ccc(C(C)(C)C)cc3)n2)c1C | -7% | -14% | 10µM*
O=C(NC(=O)N1CCN(c2cccc(Cl)c2)CC1)c1ccc(Cl)cc1 | -17% | 5% | 3.2µM*
Cc1ccc(S(=O)(=O)NC(=O)NC2CCCCCCC2)cc1 | -1% | · | ·
Fc1cccc(C2NN=C(c3ccccc3)S2)c1 (stereo not drawn) | 9% | 1% | 3%
CCC1Nc2ncnc(N3CCCCC3)c2N(Cc2ccc(Br)cc2)C1=O (stereo not drawn) | 1% | 0% | ?
Cc1cc(/C=C(\C#N)C(=O)NCc2cccs2)c(C)n1-c1ccccc1F | 7% | -5% | 2.8µM*
OC(c1cccc(Cl)c1)c1ncc(-c2cccc3ccccc23)[nH]1 (stereo not drawn) | 3% | -17% | ?
COc1cccc(NC(=O)CSc2nccn2Cc2ccc3c(c2)OCO3)c1 | · | 1% | 7%
Cc1c(C(=O)NCc2ccc(F)cc2)c(-c2ccccc2)nn1-c1ccccc1 | 5% | 2% | 5µM*
CC(=O)Nc1ccc(S(=O)(=O)NC2CCCCCC2)cc1 | 8% | -2% | 13%
Cc1c(Cl)cccc1NC(=S)N=Nc1c(O)n(CN2CCOCC2)c2ccccc12 | 8% | 1.4µM* | ?
Cc1ccc(C(=O)Nc2cccc(NC(=O)c3cccs3)c2)c(C)c1 | -4% | 16% | ?
O=C(CO/N=C/c1ccccc1)N1c2ccccc2Oc2ccccc21 | -1% | -11% | 8.9µM*
Cc1nn(-c2ccccc2)nc1CNC(=O)C1CC1 | -4% | -5% | -6%
N/C(=N\OC(=O)/C=C/c1ccccc1)c1ccc(Cl)cc1 | 11% | 11µM* | 5%
COc1ccc(CNC(=O)c2ccc3nc(CCc4ccccc4)oc3c2)cc1 | · | 2% | -1%
CN(Cc1ccc(C#CCCO)cc1)CC1CCCN(CCc2ccc(Cl)cc2)C1 (stereo not drawn) | -7% | ? | ?
SMILES | GLP-1R agonist | HEK293 tox | GLP-1R inv ag
CCc1ccc2[nH]c(=O)c(CN(CCN(C)C)C(=O)Nc3ccccc3OC)cc2c1 | 11% | -14% | ?
CN(CC(=O)Nc1cccc(F)c1)C(=O)CCc1nc2sc3c(c2c(=O)[nH]1)CCCC3 | -1% | -11% | ?
COc1ccc(/C=N/N2CCOCC2)cc1Cn1nc(C)c([N+](=O)[O-])c1C | 2% | -2% | -17%
CCOC(=O)C1(CCCc2ccccc2)CCN(C(=O)CSC)CC1 | 13% | 4% | ?
O=C(Nc1ccc(Cl)cc1)Nc1ccc(Cl)c(C(F)(F)F)c1 | -4% | · | ·
CCn1c(=O)sc2cc(NC(=O)c3cccc(OC)c3)ccc21 | 8% | -21% | 4%
Cc1cc(C)cc(Cn2cc(CN3CC(N4CCN(Cc5ccccc5F)CC4)CS3(=O)=O)nn2)c1 (stereo not drawn) | 7% | -12% | -7%
Cc1ccc(-c2nc3ccc(Cl)cn3c2CC(C)(C)C)cc1 | -3% | 10% | 17%
CC(=O)O[C@H]1[C@@H](O)[C@H](O)[C@H](Oc2c(O)c(C)c3c4c2[C@@H](C)CC[C@@H]4[C@@H](C)C[C@H]3C=C(C)C)O[C@H]1C | -2% | ? | 11µM*
COCCn1nnnc1C(c1cc2cc(C)ccc2[nH]c1=O)N1CCN(C2CCCCC2)CC1 (stereo not drawn) | 0% | 11µM* | 21%
CCN(CC)CCC[C@H](C)Nc1c2ccc(Cl)cc2nc2ccc(OC)cc12 | -6% | · | ·
CCC(=O)C(Cc1ccccc1)(Cc1ccccc1)CC(C)N(C)C (stereo not drawn) | 6%[96 µM] | · | ·
O=C(c1ccccc1)c1ccc(N2CCN(C(=O)c3cccc(F)c3F)CC2)c(F)c1 | 2% | 0% | 10µM*
CN(C)c1ccc(CN(Cc2ccco2)C(=O)c2ccco2)cc1 | -5% | -3% | 11µM*
COCCn1c(C)cc(C(=O)CSc2nnc(C)s2)c1C | -11% | -1% | 1.3µM*
CC(C)(C)OC(=O)N1CCC[C@H]1c1nnc(SCc2c(F)cccc2Cl)o1 | 15% | -12% | 8.9µM*
CCCn1c(=O)n(-c2ccccc2Cl)c(=O)c2sc3ccccc3c21 | 1% | 3% | 11%
Cc1nn(C(C)(C)C)c(OC(=O)c2ccc3c(c2)OCO3)c1Sc1ccccc1 | -5% | -5% | 4.5µM*
COc1ccc(-c2cc(C3CCN(CC(O)C(F)(F)F)CC3)[nH]n2)cc1 (stereo not drawn) | -5% | 11% | -23%
O=C(c1ccc(CN2CCc3ccccc3C2)cc1)N1CCCCC1 | -5% | 1% | ?
C(=N\N1CCN(C2c3ccccc3-c3ccccc32)CC1)/c1cccnc1 | 4% | -21% | 11µM*
OC(CNCCc1ccccc1)COc1ccc(OCC(O)CNCCc2ccccc2)cc1 (stereo not drawn) | 4% | ? | ?
COc1ccc(S(=O)(=O)N2CCN(CC(=O)NC3CC3)CC2)cc1 | -6% | 6% | 5%
COc1ccccc1Cn1cc(C(=O)c2ccc(F)cc2)c(=O)c2cc3c(cc21)OCO3 | · | 5% | 7%
CCn1c(SCC(=O)N2CCCc3ccccc32)nnc1-c1c[nH]c2ccccc12 | -4% | -21% | 2.5µM*
SMILES | GLP-1R agonist | HEK293 tox | GLP-1R inv ag
COc1ccc(Cl)cc1NC(=O)C1Cc2cc(S(=O)(=O)N3CCCC3)ccc2N1C(C)=O (stereo not drawn) | 3% | -2% | ?
Cc1cccc(/C=N/NC(=O)c2ccccc2OCc2cccc(Br)c2)n1 | 18% | ? | 11µM*
CCCCSc1nc2c([nH]1)c(=S)n(C)c(=O)n2C | -7% | ? | ?
Cc1cc2ccccc2n1CCNC(=O)c1ccccc1F | 2% | 2% | -1%
S=C(Nc1ccc(Cl)c(Cl)c1)NC1CCN(Cc2ccccc2)CC1 | -22% | ? | 3.2µM*
CCOC(=O)CSc1nnc2n(-c3ccccc3)c(=O)c3c4c(sc3n12)CC(C(C)(C)C)CC4 (stereo not drawn) | · | -6% | ?
Cc1ccc(C(=O)N(CCc2ccccc2)Cc2ccccc2)cc1S(=O)(=O)N1CCCCC1 | 10% | 5% | ?
COc1ccc(C(=O)NCC(c2ccco2)N(C)C)cc1S(=O)(=O)NCc1ccc(Cl)cc1 (stereo not drawn) | -1% | 1% | 9%
